From the supplement of paper PMC9950053
Counter-ions that a name gives are not always drawn.

Test system: Danio rerio larvae (5 dpf)
Experiment: startle (activity period 16 minus period 15, 20-s interval sound) minus DMSO control (percentage points); higher = stronger startle response than DMSO larvae
Conditions: 10 µM; exposure time: 3 h pre-incubation + 3 h imaging
Experimental: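 Wild-type 5 dpf zebrafish larvae (n=48 per drug, 96-well plates, 28.5 °C) were exposed to Tocris FDA-approved library compounds at 10 µM (0.1% DMSO) for 3 h before and 3 h during imaging. Images were taken every 6 s during visual and acoustic stimuli, and larvae were tracked with Z-LaP Tracker. Each measure is the treated-group mean minus the DMSO control mean (n=844), in percentage points. This mapping covers compounds with 5-character plate codes.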

Row | Structure (SMILES) | startle
1 | C[C@H]1O[C@H](O[C@H]2[C@H](O)[C@@H](O)[C@@H](O[C@H]3[C@H](O)[C@@H](O)C(O)O[C@@H]3CO)O[C@@H]2CO)[C@H](O)[C@@H](O)[C@@H]1N[C@H]1C=C(CO)[C@@H](O)[C@H](O)[C@H]1O (some centres not stated) [Acarbose] | -7.07
2 | COc1ccccc1Oc1c(NS(=O)(=O)c2ccc(C(C)(C)C)cc2)nc(-c2ncccn2)nc1OCCO [Bosentan] | 7.41
3 | CCCCCCCN(CC)CCCC(O)c1ccc(NS(C)(=O)=O)cc1 (configuration not stated) [Ibutilide hemifumarate] | -4.59
4 | CNS(=O)(=O)Cc1ccc2[nH]cc(CCN(C)C)c2c1 [Sumatriptan succinate] | 2.1
5 | C#CCN[C@@H]1CCc2ccccc21 [Rasagiline mesylate] | 3.19
6 | OC(c1cc(C(F)(F)F)nc2c(C(F)(F)F)cccc12)C1CCCCN1 (configuration not stated) [Mefloquine hydrochloride] | -13.1
7 | CCCc1nn(C)c2c(=O)[nH]c(-c3cc(S(=O)(=O)N4CCN(C)CC4)ccc3OCC)nc12 [Sildenafil citrate] | -1.15
8 | COc1cc([C@@H]2c3cc4c(cc3[C@@H](O[C@@H]3O[C@@H]5CO[C@@H](C)O[C@H]5[C@H](O)[C@H]3O)[C@H]3COC(=O)[C@H]23)OCO4)cc(OC)c1O [Etoposide] | -0.943
9 | CN(C)CCc1c[nH]c2ccc(C[C@H]3COC(=O)N3)cc12 [Zolmitriptan] | 2.75
10 | Clc1ccc2nsnc2c1NC1=NCCN1 [Tizanidine hydrochloride] | -2.98
11 | CC[C@H]1OC(=O)[C@H](C)[C@@H](O[C@H]2C[C@@](C)(OC)[C@@H](O)[C@H](C)O2)[C@H](C)[C@@H](O[C@@H]2O[C@H](C)C[C@H](N(C)C)[C@H]2O)[C@](C)(O)C[C@@H](C)CN(C)[C@H](C)[C@@H](O)[C@]1(C)O [Azithromycin] | 2.55
12 | OCCN1C[C@H](O)[C@@H](O)[C@H](O)[C@H]1CO [Miglitol] | -0.148
13 | C[C@@H]1C[C@H]2[C@@H]3CCC4=CC(=O)C=C[C@]4(C)[C@@]3(F)[C@@H](O)C[C@]2(C)[C@@]1(O)C(=O)CO [Dexamethasone] | -0.0968
14 | CC(C)(C(=O)O)c1ccc(C(O)CCCN2CCC(C(O)(c3ccccc3)c3ccccc3)CC2)cc1 (configuration not stated) [Fexofenadine hydrochloride] | 3.14
15 | COc1cc2nccc(Oc3ccc(NC(=O)C4(C(=O)Nc5ccc(F)cc5)CC4)cc3)c2cc1OC | -3.85
16 | CC(=O)Oc1cc2c(s1)CCN(C(C(=O)C1CC1)c1ccccc1F)C2 (configuration not stated) [Prasugrel] | -11.4
17 | COc1ccccc1OCC(O)CN1CCN(CC(=O)Nc2c(C)cccc2C)CC1 (configuration not stated) [Ranolazine dihydrochloride] | 2.16
18 | CNC(=O)c1cc(Oc2ccc(NC(=O)Nc3ccc(Cl)c(C(F)(F)F)c3)cc2)ccn1 [Sorafenib] | -3.34
19 | CNCc1ccc(-c2[nH]c3cc(F)cc4c3c2CCNC4=O)cc1 [Rucaparib camsylate] | -4.48

Row | Structure (SMILES) | startle
20 | COCCc1ccc(OCC(O)CNC(C)C)cc1 (configuration not stated) [Metoprolol tartrate] | 4.47
21 | CC(C)COCC(CN(Cc1ccccc1)c1ccccc1)N1CCCC1 (configuration not stated) [Bepridil hydrochloride] | -3.27
22 | OCc1cc(C(O)CNCCCCCCOCCCCc2ccccc2)ccc1O (configuration not stated) [Salmeterol xinafoate] | -4.63
23 | N#Cc1ccc2[nH]cc(CCCCN3CCN(c4ccc5oc(C(N)=O)cc5c4)CC3)c2c1 [Vilazodone hydrochloride] | -7.54
24 | CN[C@H]1CC[C@@H](c2ccc(Cl)c(Cl)c2)c2ccccc21 [Sertraline hydrochloride] | 2.62
25 | O=C(O)C[C@H](O)C[C@H](O)/C=C/c1c(C2CC2)nc2ccccc2c1-c1ccc(F)cc1 [Pitavastatin calcium] | 2.76
26 | CCc1nc(N)nc(N)c1-c1ccc(Cl)cc1 [Pyrimethamine] | 1.66
27 | CC(C)OC(=O)C(C)(C)Oc1ccc(C(=O)c2ccc(Cl)cc2)cc1 [Fenofibrate] | -5.75
28 | COc1cc(N)c(Cl)cc1C(=O)NC1CCN(CCCOc2ccc(F)cc2)CC1OC (configuration not stated) [Cisapride] | -1.14
29 | Cc1cc2c(s1)Nc1ccccc1N=C2N1CCN(C)CC1 [Olanzapine] | 2.27
30 | O=c1n(CCCN2CCN(c3cccc(Cl)c3)CC2)nc2ccccn12 [Trazodone hydrochloride] | 3.18
31 | CN(C)C(=N)NC(=N)N [Metformin hydrochloride] | -2.04
32 | CCCC1O[C@@H]2C[C@H]3[C@@H]4CCC5=CC(=O)C=C[C@]5(C)[C@H]4[C@@H](O)C[C@]3(C)[C@]2(C(=O)CO)O1 (some centres not stated) [Budesonide] | -5.13
33 | O=C1CCc2ccc(OCCCCN3CCN(c4cccc(Cl)c4Cl)CC3)cc2N1 [Aripiprazole] | -3.31
34 | N#C[C@@H]1C[C@@H]2C[C@@H]2N1C(=O)[C@@H](N)C12CC3CC(CC(O)(C3)C1)C2 [Saxagliptin hydrochloride] | 4.83
35 | CC(=O)Nc1ccc(O)cc1 [Acetaminophen] | 0.242
36 | NS(=O)(=O)c1cc2c(cc1Cl)NC(C1CC3C=CC1C3)NS2(=O)=O (configuration not stated) [Cyclothiazide] | 1.22
37 | NC(=O)OCC(COC(N)=O)c1ccccc1 [Felbamate] | 1.44
